In article PMC5700166:
Where a chain is given by its changes, count along the chain named.

Columns and labels:
Assay in all cases: protein-binding microarray (PBM); PBM: ~300 nM protein, 6 mM HEPES pH 7.8, 80 mM KCl, 0.5 mM EDTA, 0.5 mM EGTA, 6% glycerol, 35 ng/ul poly-dIdC, 1% milk, 1 h, room temperature; Ap Aiptasia and Nv Nematostella (sea anemones) / Co Capsaspora / Aq Amphimedon (sponge) / Dm Drosophila / Hu human; RHD is the Rel homology domain; high values mean tight binding
Settings in all cases: dsDNA, one strand shown
[1] = target: T1, GST-Nv-NF-kB (Cys allele) (Nematostella vectensis, UniProt E5G601 2-411)
T1 sequence: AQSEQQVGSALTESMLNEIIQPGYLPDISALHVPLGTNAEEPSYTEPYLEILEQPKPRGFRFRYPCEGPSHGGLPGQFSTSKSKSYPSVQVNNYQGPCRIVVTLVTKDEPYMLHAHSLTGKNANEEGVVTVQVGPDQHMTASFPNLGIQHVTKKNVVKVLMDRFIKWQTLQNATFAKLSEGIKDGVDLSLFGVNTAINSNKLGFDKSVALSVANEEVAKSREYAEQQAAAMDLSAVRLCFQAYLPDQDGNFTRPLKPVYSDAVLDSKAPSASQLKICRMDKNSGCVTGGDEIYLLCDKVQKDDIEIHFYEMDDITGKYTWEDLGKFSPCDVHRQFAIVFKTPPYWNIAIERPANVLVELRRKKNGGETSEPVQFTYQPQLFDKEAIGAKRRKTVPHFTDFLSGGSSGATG

[2] = target: T2, GST-Dm-Relish (Drosophila melanogaster, UniProt Q94527 99-473)
T2 sequence: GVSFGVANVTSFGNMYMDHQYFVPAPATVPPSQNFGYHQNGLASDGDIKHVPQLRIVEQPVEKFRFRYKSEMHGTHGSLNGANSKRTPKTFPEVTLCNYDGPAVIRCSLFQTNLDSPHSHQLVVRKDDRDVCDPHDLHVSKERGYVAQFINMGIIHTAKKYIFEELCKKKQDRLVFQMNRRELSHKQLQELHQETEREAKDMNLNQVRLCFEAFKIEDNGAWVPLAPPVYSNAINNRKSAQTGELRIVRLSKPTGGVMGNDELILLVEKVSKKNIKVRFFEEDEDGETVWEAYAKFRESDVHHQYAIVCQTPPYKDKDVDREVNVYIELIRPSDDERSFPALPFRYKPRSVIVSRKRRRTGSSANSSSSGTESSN

[3] = target: T3, GST-Aq-NF-kB (Amphimedon queenslandica, UniProt A9Y5G7 2-389)
T3 sequence: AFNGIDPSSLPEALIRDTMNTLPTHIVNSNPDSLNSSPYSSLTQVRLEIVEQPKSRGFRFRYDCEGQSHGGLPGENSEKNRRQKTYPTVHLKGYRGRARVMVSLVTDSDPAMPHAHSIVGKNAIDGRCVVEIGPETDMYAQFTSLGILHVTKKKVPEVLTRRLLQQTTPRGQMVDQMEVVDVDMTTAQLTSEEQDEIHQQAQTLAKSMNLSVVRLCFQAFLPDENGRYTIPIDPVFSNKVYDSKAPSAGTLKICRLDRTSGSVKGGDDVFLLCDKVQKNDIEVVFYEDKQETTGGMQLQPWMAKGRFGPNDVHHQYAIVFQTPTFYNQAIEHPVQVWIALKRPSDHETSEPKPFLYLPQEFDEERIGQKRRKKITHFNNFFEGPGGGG

[4] = target: T4, GST-Nv-NF-kB (Ser allele) (Nematostella vectensis, UniProt A7UNT2 2-411)
T4 sequence: T1 sequence with Q21R, C66S, S207N, E215Q, V217A, E225K, A268E, D399E

[5] = target: T5, GST-Co-NF-kB (Capsaspora owczarzaki, UniProt F1ARL5 200-546)
T5 sequence: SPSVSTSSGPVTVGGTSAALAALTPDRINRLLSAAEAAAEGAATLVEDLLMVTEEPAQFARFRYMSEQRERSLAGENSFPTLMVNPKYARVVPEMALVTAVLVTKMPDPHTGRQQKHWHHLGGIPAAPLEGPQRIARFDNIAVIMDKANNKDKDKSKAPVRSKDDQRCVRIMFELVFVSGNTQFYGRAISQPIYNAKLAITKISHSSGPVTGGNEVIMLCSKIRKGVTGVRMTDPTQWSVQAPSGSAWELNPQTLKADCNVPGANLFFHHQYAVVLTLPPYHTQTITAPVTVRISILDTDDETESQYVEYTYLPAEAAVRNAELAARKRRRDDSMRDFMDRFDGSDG

Sequence	binding signal [1]	binding signal [2]	binding signal [3]	binding signal [4]	binding signal [5]
CCGATTAACATCAGGAATATACCTGATGTTAATCGGGTCTTGATTCGCTTGACGCTGCTG	1.47 z-score	1.86 z-score	1.69 z-score		
CCGATTAACATCAGGAAGTTACCTGATGTTAATCGGGTCTTGATTCGCTTGACGCTGCTG	1.29 z-score	2.36 z-score	2.57 z-score	1.31 z-score	
CCGATTAACATCACTTTGGGAAATGATGTTAATCGGGTCTTGATTCGCTTGACGCTGCTG	1.89 z-score		1.28 z-score		2.05 z-score
CCGATTAACATCATTGGGAAAAATGATGTTAATCGGGTCTTGATTCGCTTGACGCTGCTG	2.44 z-score		1.92 z-score		3.75 z-score
CCGATTAACATCAGGAAAAAACCTGATGTTAATCGGGTCTTGATTCGCTTGACGCTGCTG	1.77 z-score	3.66 z-score	3.37 z-score	2.77 z-score	
CCGATTAACATCAGACATGGGAATGATGTTAATCGGGTCTTGATTCGCTTGACGCTGCTG	1.46 z-score		1.94 z-score		2.4 z-score
CCGATTAACATCAGGAATGTACCTGATGTTAATCGGGTCTTGATTCGCTTGACGCTGCTG	1.98 z-score	4.93 z-score	3.14 z-score		
CCGATTAACATCAGGGCAGTACCTGATGTTAATCGGGTCTTGATTCGCTTGACGCTGCTG	1.21 z-score	1.84 z-score	3.03 z-score		
CCGATTAACATCAATTCCCAACATGATGTTAATCGGGTCTTGATTCGCTTGACGCTGCTG	2.32 z-score		1.17 z-score		1.84 z-score
CCGATTAACATCATTTCCCAAAATGATGTTAATCGGGTCTTGATTCGCTTGACGCTGCTG	2.55 z-score	1.36 z-score	1.26 z-score		1.54 z-score
CCGATTAACATCAAGGAATTTCCTGATGTTAATCGGGTCTTGATTCGCTTGACGCTGCTG	1.75 z-score	2.04 z-score	4.35 z-score		
CCGATTAACATCAAGGAAAAACCTGATGTTAATCGGGTCTTGATTCGCTTGACGCTGCTG	1.07 z-score	2.61 z-score	3.09 z-score		
CCGATTAACATCAGGAAATTTCCTGATGTTAATCGGGTCTTGATTCGCTTGACGCTGCTG	1.72 z-score	1.75 z-score	3.27 z-score		
CCGATTAACATCAGAAATGGGAATGATGTTAATCGGGTCTTGATTCGCTTGACGCTGCTG	2.45 z-score		2.5 z-score		1.87 z-score
CCGATTAACATCAGGAATCTACCTGATGTTAATCGGGTCTTGATTCGCTTGACGCTGCTG	1.61 z-score	2.24 z-score	3.42 z-score		
CCGATTAACATCAACCATGGGAATGATGTTAATCGGGTCTTGATTCGCTTGACGCTGCTG	1.18 z-score		1.99 z-score		1.67 z-score
CCGATTAACATCAGTGTCCCGTTTGATGTTAATCGGGTCTTGATTCGCTTGACGCTGCTG	2.18 z-score		1.32 z-score		
CCGATTAACATCAGAAATTACCATGATGTTAATCGGGTCTTGATTCGCTTGACGCTGCTG	1.45 z-score	2.33 z-score	1.16 z-score		
CCGATTAACATCAGGAAAAGTCCTGATGTTAATCGGGTCTTGATTCGCTTGACGCTGCTG	1.25 z-score	2.98 z-score	3.07 z-score		
CCGATTAACATCAGGATTTTACCTGATGTTAATCGGGTCTTGATTCGCTTGACGCTGCTG	2.01 z-score	3.21 z-score	3.66 z-score		
CCGATTAACATCAGGGTTAGTTGTGATGTTAATCGGGTCTTGATTCGCTTGACGCTGCTG			1.57 z-score		1.11 z-score
CCGATTAACATCAACGGAAATTCTGATGTTAATCGGGTCTTGATTCGCTTGACGCTGCTG			1.24 z-score		1.34 z-score
CCGATTAACATCAAGGTATTTCCTGATGTTAATCGGGTCTTGATTCGCTTGACGCTGCTG	1.66 z-score	3.08 z-score	3.84 z-score	1.29 z-score	
CCGATTAACATCACATGTGGGAATGATGTTAATCGGGTCTTGATTCGCTTGACGCTGCTG	1.34 z-score		2.05 z-score		2.62 z-score
CCGATTAACATCAAATTGGGAAATGATGTTAATCGGGTCTTGATTCGCTTGACGCTGCTG	2.55 z-score		1.16 z-score		1.89 z-score
